Giardia kill: Giardia lamblia killing; AID 540267; activity change, % at 7.66 µM, hits read low; actives 0.15% (n = 340,000); Giardia lamblia trophozoite viability; in the data active means activity change below about -80%; inconclusive means between about -30% and that limit;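 further: parasites exposed to compound for two days anaerobically before the ATP read; on the % scale 0 is the no-effect control and ±100 the full control effect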
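Compounds were tested on trophozoites seeded at 100 cells/well and held 48 hrs at 37 deg C anaerobically. An ATP-based luminescent kit measured the remaining live cells.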
RXFP1 antag: RXFP1 (human) relaxin receptor antagonism | actives 0.59% (n = 350,000) | HEK293-RXFP1, relaxin-stimulated cAMP HTRF, 30 min; hits give low values | Q9HBX9 | activity change, negative = inhibition, % at 57.5 µM;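 active means activity change of -60% or lower, but not beyond a set lower limit; inconclusive means change between -60% and -40%, or beyond the set limit; inactive means change above -40%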; further: on the % scale 0 is the no-effect control and ±100 the full control effect
Target sequence (Q9HBX9 whole entry, looked up): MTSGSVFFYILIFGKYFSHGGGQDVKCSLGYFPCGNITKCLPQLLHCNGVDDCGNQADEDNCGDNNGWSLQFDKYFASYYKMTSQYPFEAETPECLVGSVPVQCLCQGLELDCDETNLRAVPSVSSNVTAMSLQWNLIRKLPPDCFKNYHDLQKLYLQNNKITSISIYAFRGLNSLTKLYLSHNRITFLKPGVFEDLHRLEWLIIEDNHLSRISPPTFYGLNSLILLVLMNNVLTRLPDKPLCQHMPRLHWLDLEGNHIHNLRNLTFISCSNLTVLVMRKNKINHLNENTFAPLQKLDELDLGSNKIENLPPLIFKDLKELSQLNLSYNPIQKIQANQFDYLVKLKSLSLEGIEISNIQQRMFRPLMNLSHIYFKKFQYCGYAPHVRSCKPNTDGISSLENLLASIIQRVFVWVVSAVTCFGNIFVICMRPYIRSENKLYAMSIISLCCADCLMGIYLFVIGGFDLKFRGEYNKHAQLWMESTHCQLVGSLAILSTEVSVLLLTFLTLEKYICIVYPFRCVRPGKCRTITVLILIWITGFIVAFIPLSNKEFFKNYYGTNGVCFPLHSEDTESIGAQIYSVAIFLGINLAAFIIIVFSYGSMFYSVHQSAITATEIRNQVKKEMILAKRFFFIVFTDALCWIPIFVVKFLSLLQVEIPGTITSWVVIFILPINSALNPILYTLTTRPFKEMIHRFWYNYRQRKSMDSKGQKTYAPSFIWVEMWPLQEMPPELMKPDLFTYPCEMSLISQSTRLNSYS
NPSR antag: blocks cAMP signaling of the human neuropeptide S receptor; Q6W5P4; CHO-NPSR cells, cAMP TR-FRET, antagonist mode; Potency, µM (top dose mostly 38.3 µM), without a hit: at the highest dose activity change, negative = inhibition, actives largely listed as inhibitors; actives 1% (n = 220,000); further: potency means the concentration at half of the fitted maximal effect; on the % scale 0 is the no-effect control and ±100 the full control effect; nearly all actives have a fitted effect of over 50% in size
BRCA1 expr act: BRCA1 expression activation; actives 1.1% (n = 380,000); AID 624202; MCF7-BRCA1-FFLuc reporter, luminescence, 48 h; response scale: scaled: vehicle 0%, 10 µM genistein 100%; Potency, µM (doses to about 46.1 µM), for the others: at the highest dose activation, usual class: activators; further: potency means the concentration at half of the fitted maximal effect; nearly all actives have a fitted effect of over 80% in size
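48 h compound treatment of MCF7-BRCA1-FFLuc cells (phenol-red free MEM, 37 °C), then 15 min with luciferase substrate and luminescence imaging.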
RXFP1 ag: activates the human relaxin receptor RXFP1; Q9HBX9; HEK293T-RXFP1 cAMP TR-FRET, 30 min; response scale: percent of porcine relaxin response, buffer zero; Potency, µM (series often up to 57.5 µM), for the others: at the highest dose activation, usual class: activators; actives 0.3% (n = 370,000); AID 2676; further: potency means the concentration at half of the fitted maximal effect; on the % scale 0 is the no-effect control and ±100 the full control effect; nearly all actives have a fitted effect of over 60% in size
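HEK293T cells stably expressing RXFP1 were pretreated with the PDE4 inhibitor Ro 20174, exposed to compounds for 30 min at 37C, lysed, and cAMP was read by TR-FRET. Data normalized to buffer (basal) and 29 nM porcine relaxin (100%).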
IL2 activator: activators of IL-2. IL-2 activation reporter assay, cell-based qHTS; stimulated with anti-CD3/CD4/CD28 beads; in transgenic mouse T cells. activation, % (series mostly up to about 46 µM). actives 0.065% (n = 360,000). AID 652025; in the data active means activation above about 50%; inconclusive means mostly about 30% to 49%; further: 0% is about no effect
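Using fluorescent plate cytometry, EGFP and DsRed are detected in transgenic mouse T cells stimulated 18 h at 37 degrees C with antibody-coated beads after 60 min compound pretreatment.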
Active calls of the source: *; u = inconclusive; x = not tested or not shown; [ ] = remark or other dose. Most compounds without a hit are left out; they make up all but 1.9% or so of the library. Unless noted, the call rests on the fitted dose curve; in most records, active means well fitted curve in the direction sought with a large enough effect; inconclusive means small, poorly fitted or top-dose-only effect, or another doubt; inactive means no such curve, though single readings can be large; an effect the other way counts as inactive or inconclusive.

SMILES	Giardia kill	RXFP1 antag	NPSR antag	BRCA1 expr act	RXFP1 ag	IL2 activator
CCCNC(=O)Cn1c(=O)/c(=C/c2ccc(-c3ccc([N+](=O)[O-])cc3)o2)s/c1=C\C(=O)C(C)(C)C	-8.1	-16.2	x	-37.7%	x	78.4*
COc1ccccc1C1=NC(c2ccc(C)cc2)N=C1C (stereo not given)	-2.1	-8.9	-38.2%	10µM*	-0.8%	-3.7
CN1CCc2nc(NC(=O)c3cccc(S(=O)(=O)N4CCc5ccccc54)c3)sc2C1	8.7	8.7	-9.3%[46.1 µM]	-45.1%	-0.2%	-0.7
Cc1ccc(OCCCSc2ncccn2)cc1C	4.1	1.7	-7.9%[46.1 µM]	u	0.9%	2.8
CCC(CN)=C(c1ccccc1)c1ccccc1	x	-16.7	x	x	x	x
Cc1ccc(C)c(NC(=O)CCCN2C(=O)C(c3ccccc3)Oc3cccnc32)c1 (stereo not given)	x	x	x	-3.6%	u	x
O=C(/C=C/c1ccc([N+](=O)[O-])s1)N1CCN(c2ccccc2)CC1	u	-2.5	x	-75.0%	3.8%	-0.3
CC(=O)N(c1onc(C)c1C)S(=O)(=O)c1ccc(N)cc1	x	-11.0	x	x	x	x
CCn1c(-c2cc(-c3ccc(OC(C)C)cc3)nc3ccccc23)n[nH]c1=S	-15.7	-28.2	-11.4%[46.1 µM]	7.08µM*	2.0%	-3.3
Cc1ccccc1OCC(=O)Nc1sc(C(=O)Nc2cccc(C)c2C)c(C)c1C#N	6.4	-1.4	3.98µM*	-24.9%	8.91µM*	-0.4
c1cnc(SCCCOc2ccc3ccccc3c2)nc1	23.0	-4.2	-5.0%[46.1 µM]	11.2µM*	-3.0%	4.8
Cc1cc(CN(C)C(=O)c2cc(COc3ccc(F)cc3Cl)on2)n[nH]1	-19.4	1.9	5.3%	7.94µM*	1.3%	-2.9
CCOc1ccccc1NC(=O)CN1C(=O)CC(c2ccco2)Sc2ccccc21 (stereo not given)	x	x	x	-64.1%	1.0%	x
COc1ccccc1C(=O)Nn1cnc2ccccc2c1=O	5.0	-3.8	10.4%[46.1 µM]	10µM*	-1.5%	-1.0
CCc1ccc(NC(=S)NC(=O)CC(C)C)cc1	-18.8	-15.4	-37.8%	6.31µM*	1.3%	-0.3
NC(=O)c1ccsc1NC(=O)c1ccc([N+](=O)[O-])o1	-95.3*	10.9	x	4.9%	x	0.3
COc1ccc(OC)c(C2C(C(=O)N3CCCCC3)=C(C)Nc3nc4ccccc4n32)c1 (stereo not given)	x	x	x	11.2%	-0.5%	x
Fc1ccccc1/C=N/n1c(C2CCCCC2)n[nH]c1=S	16.6	-12.2	x	3.0%	-0.3%	-1.4
COc1ccc2[nH]c3c(=O)n(Cc4ccc(C(=O)NCC5CCCO5)cc4)c(=S)[nH]c3c2c1 (stereo not given)	2.6	-89.0*	5.2%	19.1%	8.0%	-1.5
Cc1cccc(CNC(=O)C2CCN(c3nc4ccc(Cl)cc4[nH]3)CC2)c1	x	-72.1*	x	x	4.8%	x
CCCCC(=O)Nc1cnc(NC(=O)c2ccco2)cc1C	17.0	-5.6	x	11.2µM*	-2.2%	2.1
Nc1c(C(=O)NCc2ccccc2)nnn1Cc1cccc(Br)c1	x	-1.6	x	x	22.1%	x
O=C(CSc1nnc(-c2ccco2)n1Cc1ccccc1)c1ccccc1	1.4	-2.2	-15.0%[7.67 µM]	3.98µM*	2.6%	1.3
COc1ccc(C(=O)Nc2nc3c(s2)CCCC3)cc1Cl	x	-70.9*	x	x	1.4%	x
CC1CCN2c3ccccc3CC3(C(=O)OC(C)(C)OC3=O)C2C1 (stereo not given)	-10.9	x	x	6.0%	x	x
COc1ccc(C2CC(=O)Oc3c(C(CCN4CCOCC4)c4ccc5c(c4)OCO5)c(OC)cc(OC)c32)cc1 (stereo not given)	-6.1	x	x	x	x	x
C(=N\Nc1ccccn1)/c1ccc(N2CCOCC2)cc1	9.1	-20.9	-30.4%	u	0.7%	-0.5
O=c1/c(=C/c2ccc(O)cc2)sc2nc3cc(Br)cnc3n12	x	x	-4.2%	x	0.7%	x
COc1cccc(/C=N/NC(=O)NC23CC4CC(CC(C4)C2)C3)c1O	-26.0	-13.9	x	-55.2%	x	-4.0
O=C1CC2C(CC(OC(=O)c3ccc(-c4ccccc4)cc3)C2CO)O1 (stereo not given)	-6.3	-7.7	-18.5%[46.1 µM]	u	-0.6%	-0.1
